This note sets out measurements from PubChem BioAssay (EPA / NIEHS).

For assay [1], the target named is Glucocorticoid receptor (Homo sapiens) (UniProt P04150). The experiment in a line: NVS_NR_hGR: NovaScreen (NVS) Nuclear Receptor Binding Assay for human Glucocorticoid Receptor (GR) (AID 2283363).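 On AC50: activity is loss of specific radioligand binding signal relative to DMSO.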 A digest of the protocol: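 Cell-free radioligand displacement assay on extracted human GR, read 16 h after dosing by filter-based scintillation counting. Screened in duplicate at 25 uM, then concentration series for actives; loss of signal versus DMSO baseline.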

In assay [2] the target is guinea pig Sigma Receptor, Non-selective Binding, SIGMAR1 (gene 100135589) (UniProt Q60492). The experiment in a line: NVS_OR_gSIGMA_NonSelective: NovaScreen (NVS) Nuclear Receptor Binding Assay for guinea pig Sigma Receptor, Non-selective Binding (AID 2283367). A digest of the protocol:
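Radioligand displacement on guinea pig brain membranes, read by filter-based scintillation counting 1 h after dosing. Loss of signal versus DMSO; initial duplicate single-point screen at 25 uM, actives followed in concentration series.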

Assay [3] has as its target Nuclear receptor subfamily 1 group I member 2 (Homo sapiens) (UniProt O75469). The experiment in a line: NVS_NR_hPXR: NovaScreen (NVS) Nuclear Receptor Binding Assay for human Pregnane X Receptor (PXR) (AID 2283365).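 Further: a drop in FRET signal versus DMSO baseline means the compound binds.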 A digest of the protocol:
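Human PXR binding measured by TR-FRET in a cell-free format, 2 h exposure. Single-concentration duplicates at 25 uM preceded concentration-response retests of actives; endpoint fitted positively relative to DMSO, loss of signal indicating binding.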

For assay [4], the target named is rat Androgen Receptor (AR), Ar (gene 24208) (UniProt P15207). The experiment in a line: NVS_NR_rAR: NovaScreen (NVS) Nuclear Receptor Binding Assay for rat Androgen Receptor (AR) (AID 2283366). In a few lines: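 Cell-free radioligand binding on extracts of prostate from testosterone-pretreated rats, read by filter-based scintillation counting 18 h after dosing. Loss of bound signal fitted positively versus DMSO; primary screen in duplicate at 25 uM, actives followed up in concentration series.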

Assay [5] deals with guinea pig Dopamine Transporter (DAT), gene 100714898. The experiment in a line: NVS_TR_gDAT: NovaScreen (NVS) Transporter Assay for guinea pig Dopamine Transporter (DAT) (AID 2283369).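 Further: active compounds lower bound radioligand signal relative to DMSO.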 A digest of the protocol: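 Radioligand displacement on membranes from guinea pig striatum, 2 h exposure, bound label counted by filtration and scintillation. Tested at 25 uM in duplicate, then actives in concentration series to 50 uM; DMSO as negative control.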

The target of assay [6] is human Dopamine Transporter (DAT), SLC6A3 (gene 6531) (UniProt Q01959). Briefly: NVS_TR_hDAT: NovaScreen (NVS) Transporter Assay for human Dopamine Transporter (DAT) (AID 2283374).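 Further: activity means loss of bound radioligand signal relative to DMSO.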 A digest of the protocol: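 Cell-free radioligand displacement binding at human DAT, 1 h after dosing, with filtration and scintillation counting. Primary screen in duplicate at 25 uM, actives then in concentration series. Loss of bound signal versus DMSO scored.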

The target of assay [7] is rat Serotonin Transporter (SERT), Slc6a4 (gene 25553) (UniProt P31652). The experiment in a line: NVS_TR_rSERT: NovaScreen (NVS) Transporter Assay for rat Serotonin Transporter (SERT) (AID 2283375). In a few lines: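 Radioligand binding with competitive displacement on rat forebrain membrane preparations, counted by filtration and scintillation after 1 h. Primary single-point duplicates at 25 uM; active chemicals followed up in concentration-response. DMSO served as baseline.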

In assay [8] the target is human Norepinephrine Transporter (NET), SLC6A2 (gene 6530) (UniProt P23975). The experiment in a line: NVS_TR_hNET: NovaScreen (NVS) Transporter Assay for human Norepinephrine Transporter (NET) (AID 2283377).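 Further: displacement of radioligand from human NET seen as loss of scintillation signal.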 A digest of the protocol:
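Cell-free radioligand binding using CHO-derived membrane protein expressing human NET, read by filter scintillation counting 1 h after dosing; loss of signal vs DMSO. Initial duplicate screen at 25 uM, actives retested in concentration series.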

For assay [9], the target named is mouse Estrogen Receptor alpha (Era), Esr1 (gene 13982) (UniProt P19785). The experiment in a line: NVS_NR_mERa: NovaScreen (NVS) Nuclear Receptor Binding Assay for mouse Estrogen Receptor alpha (Era) (AID 2283378).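 Further: hit means loss of bound radioligand signal relative to DMSO.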 In a few lines: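 Filter radiodetection of radioligand displacement from extracted receptor protein, measured 18 h post-dose. Single 25 uM concentration in duplicate initially, with concentration-series follow-up. Binding loss fitted relative to DMSO.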

The target in assay [10] is Agonist Androgen Response Element (ARE), AR (gene 367) (UniProt P10275). Briefly: OT_AR_ARELUC_AG_1440: Odyssey Thera (OT) 24-hour CHO-K1 Luciferase Assay for Agonist Androgen Response Element (ARE) (AID 2283379). A digest of the protocol: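 CHO-K1 cells carrying an ARE-driven luciferase reporter were exposed to compounds for 24 h. Luminescence was then read after adding a D-luciferin/ATP mix, and activity was scored as a gain in signal over DMSO vehicle.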

In assay [11] the target is Estrogen receptor (Homo sapiens) (UniProt P03372). The experiment in a line: OT_ERa_GFPERaERE_0480: Odyssey Thera (OT) 8-hour HeLa Transcription Induction Assay for Estrogen Receptor (AID 2283381; active means hit-call score of the fitted dose curve at least 0.9, where 1 is the maximum; inactive means score below 0.9). A digest of the protocol: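 HeLa cells dosed with compound and imaged by fluorescence microscopy at 8 h; GFP induction from an ERE reporter quantified by high-content image analysis and fitted as gain of signal against DMSO baseline.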

Assay [12] has the same target. The experiment in a line: OT_ERa_GFPERaERE_0120: Odyssey Thera (OT) 2-hour HeLa Transcription Induction Assay for Estrogen Receptor (AID 2283382). A digest of the protocol: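 HeLa cells were dosed with test chemical and read 2 hours later for GFP-ERα/ERE-linked fluorescent protein induction by fluorescence microscopy. Gain-of-signal was fitted relative to DMSO baseline, quantified by high content image analysis.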

Assay [13] concerns the target Peroxisome proliferator-activated receptor gamma (Homo sapiens) (UniProt P37231). The experiment in a line: NVS_NR_hPPARg: NovaScreen (NVS) Nuclear Receptor Binding Assay for human Peroxisome Proliferator-activated Receptor gamma (PPARg) (AID 2283370). A digest of the protocol: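 Fluorescence polarization readout of ligand binding to extracted human PPARg, measured at 2 h. Duplicate single-point screen at 25 uM, then concentration-series retesting; activity defined as signal loss versus DMSO.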

For assay [14], the target named is Estrogen receptor beta (Homo sapiens) (UniProt Q92731). Briefly: OT_ER_ERbERb_1440: Odyssey Thera (OT) 24-hour HEK293T Protein-Complementation Assay for Estrogen Receptor-beta/-beta Homodimer (AID 2283380).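 Further: scored as signal increase over DMSO baseline for both agonists and antagonists.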 A digest of the protocol: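 HEK293T cells stably expressing ER beta LBD (aa 310-547) homodimer fragment-complementation reporter, dosed 24 h. Cells formaldehyde-fixed, Draq5-stained; gain in nuclear (agonist) or nuclear plus cytoplasmic (antagonist) fluorescence versus DMSO read by laser scanning cytometry.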

The target of assay [15] is Retinoic acid receptor alpha (Homo sapiens) (UniProt P10276). Briefly: NVS_NR_hRARa_Agonist: NovaScreen (NVS) Nuclear Receptor Binding Assay for human Retinoic Acid Alpha Receptor Agonism (RAR) (AID 2283361). A digest of the protocol:
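Cell-free TR-FRET binding readout with extracted receptor protein, read 2 hours after dosing; gain-of-signal fitted relative to DMSO. Screened in duplicate at 25 uM, actives then run in concentration-response.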

Assay [16] deals with human Thyroid Receptor Alpha (TRa), THRA (gene 7067) (UniProt P10827). Briefly: NVS_NR_hTRa_Antagonist: NovaScreen (NVS) Nuclear Receptor Binding Assay for human Thyroid Receptor Alpha Antagonism (TRa) (AID 2283362).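 Further: activity is loss of signal relative to DMSO baseline.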 A digest of the protocol: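 Actives from a duplicate 25 uM single-point screen were retested in concentration series. The cell-free antagonist-format binding assay was read by AlphaLISA chemiluminescence at 1 h, scored as signal loss relative to DMSO.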

Assay [17] has as its target Bile acid receptor (Homo sapiens) (UniProt Q96RI1). The experiment in a line: OT_FXR_FXRSRC1_0480: Odyssey Thera (OT) 8-hour HEK293T Protein-Complementation Assay for Farnesoid X receptor/SRC-1 Co-activator (AID 2283383). In a few lines: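 HEK293T cells expressing FXR and SRC-1 fused to reporter fragments were dosed with compound for 8 h; fluorescence from the reconstituted reporter marked co-activator recruitment. Gain of signal was fitted against the DMSO baseline.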

Assay [18] shares this target. The experiment in a line: OT_FXR_FXRSRC1_1440: Odyssey Thera (OT) 24-hour HEK293T Protein-Complementation Assay for Farnesoid X receptor/SRC-1 Co-activator (AID 2283384). In a few lines: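 HEK293T cells were dosed with compound and read 24 h later by fluorescence intensity from protein-fragment complementation reporting FXR/SRC-1 co-activator interaction. Gain of signal was fitted relative to DMSO negative control as baseline.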

The subject of assay [19] is rat Norepinephrine Transporter (NET), gene 83511. Briefly: NVS_TR_rNET: NovaScreen (NVS) Transporter Assay for rat Norepinephrine Transporter (NET) (AID 2283373). A digest of the protocol: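 Rat forebrain membranes; radioligand binding measured by filter-based scintillation counting 1 hour after dosing. Loss of specific binding versus DMSO baseline scored; primary screen in duplicate at 25 uM, actives followed up in concentration series.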

Where “and” joins values, the source holds several entries; their conditions need not be identical. Equal values may be shown once. Results filed as inconclusive are left out. Calls of active or inactive are those of the source. How the source made its calls, unless noted: active means hit-call score of the fitted dose curve at least 0.9, where 1 is the maximum; inconclusive means response in the unintended direction; inactive means score below 0.9.

Sequence of Estrogen receptor beta (Homo sapiens) (Q92731 whole entry, looked up, the tested form may be a part): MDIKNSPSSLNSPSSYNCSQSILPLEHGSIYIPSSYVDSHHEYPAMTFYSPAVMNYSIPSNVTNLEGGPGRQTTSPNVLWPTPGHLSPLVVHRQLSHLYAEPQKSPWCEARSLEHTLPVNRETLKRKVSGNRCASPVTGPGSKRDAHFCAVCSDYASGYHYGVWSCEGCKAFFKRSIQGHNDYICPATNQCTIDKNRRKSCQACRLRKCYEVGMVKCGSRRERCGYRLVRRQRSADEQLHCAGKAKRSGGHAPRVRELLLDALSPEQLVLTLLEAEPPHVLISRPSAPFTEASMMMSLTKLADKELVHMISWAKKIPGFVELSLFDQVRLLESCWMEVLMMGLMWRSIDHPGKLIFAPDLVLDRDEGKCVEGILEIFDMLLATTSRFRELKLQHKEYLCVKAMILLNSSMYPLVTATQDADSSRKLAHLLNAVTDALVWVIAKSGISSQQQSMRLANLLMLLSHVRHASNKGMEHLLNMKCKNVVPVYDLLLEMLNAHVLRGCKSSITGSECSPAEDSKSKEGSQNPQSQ
Sequence of human Norepinephrine Transporter (NET), SLC6A2 (gene 6530) (P23975 whole entry, looked up): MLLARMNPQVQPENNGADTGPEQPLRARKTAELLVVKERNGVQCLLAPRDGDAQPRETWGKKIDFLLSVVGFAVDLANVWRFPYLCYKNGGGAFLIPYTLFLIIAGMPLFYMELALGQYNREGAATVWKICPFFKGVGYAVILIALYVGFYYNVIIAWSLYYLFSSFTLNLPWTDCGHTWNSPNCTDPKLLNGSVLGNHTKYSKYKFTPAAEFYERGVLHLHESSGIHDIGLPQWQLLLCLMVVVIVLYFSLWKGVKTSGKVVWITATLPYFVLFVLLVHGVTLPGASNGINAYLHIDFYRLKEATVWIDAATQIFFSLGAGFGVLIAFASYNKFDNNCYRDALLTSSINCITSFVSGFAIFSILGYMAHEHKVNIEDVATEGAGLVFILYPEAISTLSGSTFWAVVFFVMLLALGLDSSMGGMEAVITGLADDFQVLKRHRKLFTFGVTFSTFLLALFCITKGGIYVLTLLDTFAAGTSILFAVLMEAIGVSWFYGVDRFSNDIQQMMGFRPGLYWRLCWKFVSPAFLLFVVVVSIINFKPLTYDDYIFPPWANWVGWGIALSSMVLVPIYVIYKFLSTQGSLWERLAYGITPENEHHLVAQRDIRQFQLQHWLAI
Sequence of Estrogen receptor (Homo sapiens) (P03372 whole entry, looked up): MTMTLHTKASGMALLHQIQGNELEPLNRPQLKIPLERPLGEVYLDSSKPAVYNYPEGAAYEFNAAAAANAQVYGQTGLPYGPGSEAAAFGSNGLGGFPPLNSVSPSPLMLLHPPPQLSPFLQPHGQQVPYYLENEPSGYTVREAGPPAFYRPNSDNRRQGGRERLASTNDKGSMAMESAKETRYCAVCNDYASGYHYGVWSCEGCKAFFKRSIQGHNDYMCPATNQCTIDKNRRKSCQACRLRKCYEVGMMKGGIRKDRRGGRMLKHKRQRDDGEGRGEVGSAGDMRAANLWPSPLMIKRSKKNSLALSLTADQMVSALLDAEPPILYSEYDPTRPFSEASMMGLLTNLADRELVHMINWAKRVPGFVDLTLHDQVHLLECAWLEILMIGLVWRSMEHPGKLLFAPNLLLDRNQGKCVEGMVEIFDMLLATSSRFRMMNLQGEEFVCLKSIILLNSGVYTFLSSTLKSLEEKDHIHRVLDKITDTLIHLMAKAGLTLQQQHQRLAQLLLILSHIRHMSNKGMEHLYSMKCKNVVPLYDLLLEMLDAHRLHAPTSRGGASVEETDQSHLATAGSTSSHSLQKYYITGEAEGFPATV
Sequence of Glucocorticoid receptor (Homo sapiens) (P04150 whole entry, looked up): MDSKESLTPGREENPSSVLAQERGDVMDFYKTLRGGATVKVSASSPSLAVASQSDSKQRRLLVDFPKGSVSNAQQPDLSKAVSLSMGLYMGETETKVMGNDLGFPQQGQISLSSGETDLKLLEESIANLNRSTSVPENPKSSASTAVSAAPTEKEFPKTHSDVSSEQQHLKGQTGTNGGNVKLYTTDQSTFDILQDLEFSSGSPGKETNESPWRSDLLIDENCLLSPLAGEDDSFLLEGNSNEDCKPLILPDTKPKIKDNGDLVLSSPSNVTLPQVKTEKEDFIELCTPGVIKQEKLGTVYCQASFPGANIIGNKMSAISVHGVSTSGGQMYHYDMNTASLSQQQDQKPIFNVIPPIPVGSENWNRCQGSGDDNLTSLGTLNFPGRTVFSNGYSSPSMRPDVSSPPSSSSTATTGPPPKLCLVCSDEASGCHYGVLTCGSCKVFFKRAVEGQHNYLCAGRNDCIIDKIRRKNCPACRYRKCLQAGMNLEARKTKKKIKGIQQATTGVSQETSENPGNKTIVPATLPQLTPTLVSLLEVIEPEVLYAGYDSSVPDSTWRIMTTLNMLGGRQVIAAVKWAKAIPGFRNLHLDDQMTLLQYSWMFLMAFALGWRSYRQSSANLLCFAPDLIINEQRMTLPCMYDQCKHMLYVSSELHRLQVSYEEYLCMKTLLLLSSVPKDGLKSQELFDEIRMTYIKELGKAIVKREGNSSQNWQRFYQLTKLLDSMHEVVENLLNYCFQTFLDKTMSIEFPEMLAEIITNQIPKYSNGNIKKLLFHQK
Sequence of Agonist Androgen Response Element (ARE), AR (gene 367) (P10275 whole entry, looked up): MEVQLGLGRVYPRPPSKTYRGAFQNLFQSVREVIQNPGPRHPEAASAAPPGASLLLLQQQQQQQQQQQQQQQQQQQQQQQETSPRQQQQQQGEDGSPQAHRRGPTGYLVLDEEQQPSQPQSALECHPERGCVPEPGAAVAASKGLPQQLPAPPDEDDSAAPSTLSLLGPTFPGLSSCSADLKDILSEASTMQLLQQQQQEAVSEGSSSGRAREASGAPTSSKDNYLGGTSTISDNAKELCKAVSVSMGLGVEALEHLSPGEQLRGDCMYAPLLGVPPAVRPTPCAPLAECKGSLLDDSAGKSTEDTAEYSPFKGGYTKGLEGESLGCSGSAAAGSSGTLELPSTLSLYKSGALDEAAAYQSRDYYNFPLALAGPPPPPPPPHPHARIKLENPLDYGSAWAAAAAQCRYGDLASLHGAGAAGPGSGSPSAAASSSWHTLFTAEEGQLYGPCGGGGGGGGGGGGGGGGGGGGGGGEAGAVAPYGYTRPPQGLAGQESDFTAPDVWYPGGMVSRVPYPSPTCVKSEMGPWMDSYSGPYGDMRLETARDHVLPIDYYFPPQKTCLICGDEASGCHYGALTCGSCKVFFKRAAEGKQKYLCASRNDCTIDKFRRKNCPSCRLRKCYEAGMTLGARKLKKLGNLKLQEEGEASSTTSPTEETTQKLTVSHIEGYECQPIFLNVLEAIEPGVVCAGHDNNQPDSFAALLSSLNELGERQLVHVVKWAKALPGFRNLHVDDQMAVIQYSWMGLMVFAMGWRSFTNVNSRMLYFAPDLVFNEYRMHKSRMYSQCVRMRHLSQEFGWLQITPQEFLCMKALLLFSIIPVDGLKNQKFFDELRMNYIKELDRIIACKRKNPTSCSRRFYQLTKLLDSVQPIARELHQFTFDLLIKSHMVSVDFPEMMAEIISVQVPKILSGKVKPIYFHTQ
Sequence of Nuclear receptor subfamily 1 group I member 2 (Homo sapiens) (O75469 whole entry, looked up): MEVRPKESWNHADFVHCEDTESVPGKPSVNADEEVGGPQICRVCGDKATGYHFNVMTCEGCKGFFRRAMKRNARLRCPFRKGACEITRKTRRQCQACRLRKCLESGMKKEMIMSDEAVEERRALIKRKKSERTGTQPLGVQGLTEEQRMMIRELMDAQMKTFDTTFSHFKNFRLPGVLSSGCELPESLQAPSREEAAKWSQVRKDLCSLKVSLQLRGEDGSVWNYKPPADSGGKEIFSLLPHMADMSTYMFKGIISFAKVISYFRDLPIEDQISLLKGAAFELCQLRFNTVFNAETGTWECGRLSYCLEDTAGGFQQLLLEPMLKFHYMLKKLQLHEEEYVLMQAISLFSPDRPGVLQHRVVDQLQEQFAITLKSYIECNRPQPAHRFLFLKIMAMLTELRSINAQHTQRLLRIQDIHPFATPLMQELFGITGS
Sequence of guinea pig Sigma Receptor, Non-selective Binding, SIGMAR1 (gene 100135589) (Q60492 whole entry, looked up): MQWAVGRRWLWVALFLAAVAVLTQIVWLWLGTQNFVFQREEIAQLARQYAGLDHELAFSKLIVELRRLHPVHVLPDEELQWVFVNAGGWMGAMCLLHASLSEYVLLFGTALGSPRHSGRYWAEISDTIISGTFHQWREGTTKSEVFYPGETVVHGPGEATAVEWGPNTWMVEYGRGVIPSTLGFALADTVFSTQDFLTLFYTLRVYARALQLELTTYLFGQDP
Sequence of human Dopamine Transporter (DAT), SLC6A3 (gene 6531) (Q01959 whole entry, looked up): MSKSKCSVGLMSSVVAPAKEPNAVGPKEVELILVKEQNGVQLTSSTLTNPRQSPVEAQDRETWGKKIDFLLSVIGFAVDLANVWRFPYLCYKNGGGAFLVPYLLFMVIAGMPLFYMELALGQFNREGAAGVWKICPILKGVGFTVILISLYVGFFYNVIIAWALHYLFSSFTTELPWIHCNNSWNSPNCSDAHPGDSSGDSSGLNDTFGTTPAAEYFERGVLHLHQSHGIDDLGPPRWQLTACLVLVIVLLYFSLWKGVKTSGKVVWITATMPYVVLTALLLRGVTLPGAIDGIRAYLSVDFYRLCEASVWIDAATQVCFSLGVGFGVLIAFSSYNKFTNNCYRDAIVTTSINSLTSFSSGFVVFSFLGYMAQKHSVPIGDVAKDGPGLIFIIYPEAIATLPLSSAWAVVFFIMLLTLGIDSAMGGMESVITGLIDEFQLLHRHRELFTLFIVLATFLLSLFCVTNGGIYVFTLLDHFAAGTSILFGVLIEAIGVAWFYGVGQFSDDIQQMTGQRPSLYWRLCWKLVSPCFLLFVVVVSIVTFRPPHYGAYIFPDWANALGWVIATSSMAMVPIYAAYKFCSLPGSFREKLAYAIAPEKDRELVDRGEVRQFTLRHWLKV

`C=CC(=C)CC/C=C(\C)CCC=C(C)C`: the result in [1] was inactive.
With `CCN(CC)CC`, in assay [2], the call was inactive.
For `NC(=NCCCCCCN=C(N)/N=C(\N)Nc1ccc(Cl)cc1)/N=C(\N)Nc1ccc(Cl)cc1`, the AC50 (as a rule, the concentration giving half of the maximal activity seen) was 3.08 µM (active) in assay [1]; 15.4 µM (active) in assay [4]; 23.1 µM (active) in assay [2]; 868 nM (active) in assay [5]; 458 nM (active) in [6]; 0.322 µM (active) in [7]. For the same compound, the half-maximal activity concentration (AC50) in [8] was 356 nM (active); in assay [9], 137 nM (active) and 292 nM (active); in [11], 24.5 µM (active); in assay [12], 28.6 µM (active). In addition, the result in assay [3] and in [10] was inactive.
As for `CCCCCCCCCCCC(=O)O`, the compound was called inactive in assay [3], in assay [13] and in assay [14].
Consider `CN(C)c1ccc(C(=C2C=CC(=[N+](C)C)C=C2)c2ccccc2)cc1`, for which the AC50 in assay [2] was 9.34 µM (active) and 12.5 µM (active); in [5] it was 4.17 µM (active) and 3.93 µM (active); in assay [6] it was 6.41 µM (active) and 3.13 µM (active); in assay [8] it was 18.3 µM (active) and 5.15 µM (active).
Consider `CC1=NN(c2ccccc2)C(=O)C1`, for which the AC50 in [1] is 45.7 µM (active).
As for `Cc1cc(C(=C2C=CC(=Nc3ccc(S(=O)(=O)O)cc3)C=C2)c2ccc(Nc3ccc(S(=O)(=O)O)cc3)cc2)cc(S(=O)(=O)O)c1N`, the AC50 was 17.5 µM (active) in assay [15], 1.32 µM (active) in [1], 0.574 µM (active) in assay [3] and 1.22 µM (active) in assay [4]. Also, the result in [16], in assay [13], in assay [10], in [14], in [11] and in assay [12] was inactive. Further, the compound was classed as inactive in assay [17] and in assay [18].
As to `Cc1ccc(S(=O)(=O)O)cc1`, the compound was called inactive in assay [3] and in assay [14].
Take `CN(C)CCOC(c1ccccc1)c1ccccc1`: the AC50 is 6230 nM (active) in [5], 2.98 µM (active) in [19] and 12.6 µM (active) in [7]. Further, the call in [10], in assay [14], in [11] and in assay [12] was inactive.
